Laboratory results published in PubChem BioAssay.
Activity calls are given as the source filed them. Rule as the data show it, unless noted: active = inhibition above about 30%; inactive = the rest.

Columns and labels:
[1] = molecular target: Nuclear receptor coactivator 3 (Homo sapiens) (UniProt Q9Y6Q9); test: NCOA3 GAL4-fusion reporter inhibition – cell-based, luminescence, quadruplicate, confirmation (AID 588792;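 active = mean inhibition over 43.08%, the solvent-only control mean plus 3 SD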;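 also: 0% = DMSO treated cells and 100% = gossypol at 36 µM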); conditions: HEK293 GAL4-SRC3 luciferase reporter, at 3.6 µM, active compounds read high
[2] = test system: transactivating tegument protein VP16 (Human herpesvirus 1), Gal4-VP16 luciferase reporter; test: repression of VP16-driven luciferase reporter – cell-based, luminescence, high throughput, counter-screen for SRC3 inhibitor project (AID 588794); conditions: mammalian cells, at 3.6 µM, active compounds read high
[3] = test system: transactivating tegument protein VP16 (Human herpesvirus 1); test: compounds suppressing VP16-driven luciferase signal – cell-based, luminescence, single concentration, counter-screen for SRC2 inhibitor project (AID 652007; in the data active = inhibition above about 36%); conditions: cell-based VP16 transactivation luciferase reporter, at 8.9 µM, active compounds read high
[4] = molecular target: Nuclear receptor coactivator 2 (Homo sapiens) (UniProt Q15596); test: inhibition of GAL4-SRC2 driven luciferase expression – cell-based, luminescence, HEK293, triplicate, confirmation (AID 652008;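 active = mean inhibition above 46.5%, the solvent-only control mean plus 3 SD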;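 also: 0% = DMSO-treated cells and 100% = Gossypol at 36 µM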); conditions: HEK293 GAL4-SRC2 luciferase reporter, at 8.9 µM, active compounds read high
[5] = molecular target: Nuclear receptor coactivator 1 (Homo sapiens) (UniProt Q15788); test: NCOA1 GAL4-fusion reporter inhibition – cell-based, luminescence, quadruplicate, confirmation (AID 588820;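 active = mean inhibition above 46.68%, the untreated control wells mean plus 3 SD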;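 also: 0% = DMSO wells and 100% = gossypol 36 µM treated wells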); conditions: HEK293 GAL4-SRC1 luciferase reporter, at 3.6 µM, active compounds read high
[6] = repression of VP16-driven luciferase reporter – cell-based, luminescence, high throughput, counter-screen for SRC1 inhibitor project (AID 588824; in the data active = inhibition above about 25%); conditions: cell-based VP16 transactivation luciferase luminescence; at 3.6 µM; active compounds read high
[7] = StAR promoter reporter inhibitors, counter-screen for LRH-1 inverse agonist project, cell-based, luminescence, high throughput (AID 651611; in the data active = inhibition above about 28%); conditions: StAR promoter luciferase reporter counterscreen, at 3.6 µM, active compounds read high
[8] = molecular target: Nuclear receptor subfamily 5 group A member 2 (Homo sapiens) (UniProt O00482); test: NR5A2 activity suppression in reporter cells – cell-based, luminescence, confirmation (AID 651613; in the data active = inhibition above about 42%;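 also: HEK293T cells co-transfected with LRH-1 and StAR promoter luciferase reporter; 0% = vehicle wells and 100% = parental cells lacking receptor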); conditions: cell-based LRH-1 luciferase reporter, inverse agonism; at 3.6 µM; active compounds read high
[9] = molecular target: Steroidogenic factor 1 (Homo sapiens) (UniProt Q13285); test: inverse agonism at SF1 nuclear receptor – cell-based, luminescence, high throughput, counter-screen for LRH-1 inverse agonist project (AID 651614; in the data active = inhibition above about 44%;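 also: cells cotransfected with StAR promoter reporter and SF1 expression vector; 0% = vehicle on cells with receptor and 100% = vehicle on cells lacking receptor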); conditions: cell-based SF1 luciferase reporter, at 3.6 µM, active compounds read high
[10] = compounds suppressing VP16-driven luciferase signal – cell-based, luminescence, high throughput, counter-screen for LRH-1 inverse agonist project (AID 651615; in the data active = inhibition above about 33%); conditions: Gal4-VP16 luciferase reporter cells, at 3.6 µM, active compounds read high

Measured: inhibition

Chain of Steroidogenic factor 1 (Homo sapiens) (Q13285 whole entry, looked up, the tested form may be a part): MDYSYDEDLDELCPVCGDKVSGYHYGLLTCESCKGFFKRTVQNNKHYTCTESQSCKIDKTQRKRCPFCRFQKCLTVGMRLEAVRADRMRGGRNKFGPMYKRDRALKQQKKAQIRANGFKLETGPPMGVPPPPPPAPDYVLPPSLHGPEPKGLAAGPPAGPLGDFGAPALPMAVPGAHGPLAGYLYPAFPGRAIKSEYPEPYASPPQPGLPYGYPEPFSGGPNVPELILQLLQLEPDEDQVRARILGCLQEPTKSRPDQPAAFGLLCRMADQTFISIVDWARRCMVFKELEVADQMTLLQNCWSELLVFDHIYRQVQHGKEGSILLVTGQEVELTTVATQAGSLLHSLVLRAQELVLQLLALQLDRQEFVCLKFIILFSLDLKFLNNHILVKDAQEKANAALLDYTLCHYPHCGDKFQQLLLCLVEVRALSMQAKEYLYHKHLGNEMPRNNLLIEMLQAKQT
Chain of Nuclear receptor coactivator 1 (Homo sapiens) (Q15788 whole entry, looked up, the tested form may be a part): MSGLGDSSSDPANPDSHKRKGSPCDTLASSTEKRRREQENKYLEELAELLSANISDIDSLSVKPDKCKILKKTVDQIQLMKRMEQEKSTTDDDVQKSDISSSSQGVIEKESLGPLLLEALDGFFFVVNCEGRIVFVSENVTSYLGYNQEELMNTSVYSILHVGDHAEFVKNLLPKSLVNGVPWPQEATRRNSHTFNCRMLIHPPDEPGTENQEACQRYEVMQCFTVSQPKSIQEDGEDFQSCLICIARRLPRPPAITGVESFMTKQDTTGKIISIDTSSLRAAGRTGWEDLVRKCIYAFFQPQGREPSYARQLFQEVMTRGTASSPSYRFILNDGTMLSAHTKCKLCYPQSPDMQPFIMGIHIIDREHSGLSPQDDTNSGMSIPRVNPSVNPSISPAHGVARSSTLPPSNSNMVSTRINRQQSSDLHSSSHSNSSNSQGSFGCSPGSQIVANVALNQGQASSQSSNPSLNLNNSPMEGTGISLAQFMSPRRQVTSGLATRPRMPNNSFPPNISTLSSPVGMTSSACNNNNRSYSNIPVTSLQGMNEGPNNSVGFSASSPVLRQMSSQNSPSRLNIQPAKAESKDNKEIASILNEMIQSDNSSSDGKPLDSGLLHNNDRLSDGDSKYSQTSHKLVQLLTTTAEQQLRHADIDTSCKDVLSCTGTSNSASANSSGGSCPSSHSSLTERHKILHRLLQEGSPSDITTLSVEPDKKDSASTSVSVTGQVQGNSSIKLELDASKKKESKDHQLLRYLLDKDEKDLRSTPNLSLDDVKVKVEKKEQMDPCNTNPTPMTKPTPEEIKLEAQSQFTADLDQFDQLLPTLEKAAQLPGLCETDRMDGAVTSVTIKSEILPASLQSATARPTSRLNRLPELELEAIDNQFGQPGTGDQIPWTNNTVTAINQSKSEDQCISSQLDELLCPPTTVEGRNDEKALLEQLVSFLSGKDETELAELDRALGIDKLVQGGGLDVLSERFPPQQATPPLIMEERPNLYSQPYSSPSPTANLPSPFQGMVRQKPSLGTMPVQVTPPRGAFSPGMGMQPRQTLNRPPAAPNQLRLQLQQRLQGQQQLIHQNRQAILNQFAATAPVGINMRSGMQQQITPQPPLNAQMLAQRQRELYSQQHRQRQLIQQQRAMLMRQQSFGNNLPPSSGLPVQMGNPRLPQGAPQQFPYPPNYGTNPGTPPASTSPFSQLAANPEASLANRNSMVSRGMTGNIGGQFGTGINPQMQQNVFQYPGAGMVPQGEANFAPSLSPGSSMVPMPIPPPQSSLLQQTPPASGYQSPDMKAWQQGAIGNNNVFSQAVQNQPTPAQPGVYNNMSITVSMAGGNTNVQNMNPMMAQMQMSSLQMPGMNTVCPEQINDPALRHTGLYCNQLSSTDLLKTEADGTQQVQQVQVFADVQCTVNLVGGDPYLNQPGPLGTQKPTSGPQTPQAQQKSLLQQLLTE
Chain of Nuclear receptor coactivator 2 (Homo sapiens) (Q15596 whole entry, looked up, the tested form may be a part): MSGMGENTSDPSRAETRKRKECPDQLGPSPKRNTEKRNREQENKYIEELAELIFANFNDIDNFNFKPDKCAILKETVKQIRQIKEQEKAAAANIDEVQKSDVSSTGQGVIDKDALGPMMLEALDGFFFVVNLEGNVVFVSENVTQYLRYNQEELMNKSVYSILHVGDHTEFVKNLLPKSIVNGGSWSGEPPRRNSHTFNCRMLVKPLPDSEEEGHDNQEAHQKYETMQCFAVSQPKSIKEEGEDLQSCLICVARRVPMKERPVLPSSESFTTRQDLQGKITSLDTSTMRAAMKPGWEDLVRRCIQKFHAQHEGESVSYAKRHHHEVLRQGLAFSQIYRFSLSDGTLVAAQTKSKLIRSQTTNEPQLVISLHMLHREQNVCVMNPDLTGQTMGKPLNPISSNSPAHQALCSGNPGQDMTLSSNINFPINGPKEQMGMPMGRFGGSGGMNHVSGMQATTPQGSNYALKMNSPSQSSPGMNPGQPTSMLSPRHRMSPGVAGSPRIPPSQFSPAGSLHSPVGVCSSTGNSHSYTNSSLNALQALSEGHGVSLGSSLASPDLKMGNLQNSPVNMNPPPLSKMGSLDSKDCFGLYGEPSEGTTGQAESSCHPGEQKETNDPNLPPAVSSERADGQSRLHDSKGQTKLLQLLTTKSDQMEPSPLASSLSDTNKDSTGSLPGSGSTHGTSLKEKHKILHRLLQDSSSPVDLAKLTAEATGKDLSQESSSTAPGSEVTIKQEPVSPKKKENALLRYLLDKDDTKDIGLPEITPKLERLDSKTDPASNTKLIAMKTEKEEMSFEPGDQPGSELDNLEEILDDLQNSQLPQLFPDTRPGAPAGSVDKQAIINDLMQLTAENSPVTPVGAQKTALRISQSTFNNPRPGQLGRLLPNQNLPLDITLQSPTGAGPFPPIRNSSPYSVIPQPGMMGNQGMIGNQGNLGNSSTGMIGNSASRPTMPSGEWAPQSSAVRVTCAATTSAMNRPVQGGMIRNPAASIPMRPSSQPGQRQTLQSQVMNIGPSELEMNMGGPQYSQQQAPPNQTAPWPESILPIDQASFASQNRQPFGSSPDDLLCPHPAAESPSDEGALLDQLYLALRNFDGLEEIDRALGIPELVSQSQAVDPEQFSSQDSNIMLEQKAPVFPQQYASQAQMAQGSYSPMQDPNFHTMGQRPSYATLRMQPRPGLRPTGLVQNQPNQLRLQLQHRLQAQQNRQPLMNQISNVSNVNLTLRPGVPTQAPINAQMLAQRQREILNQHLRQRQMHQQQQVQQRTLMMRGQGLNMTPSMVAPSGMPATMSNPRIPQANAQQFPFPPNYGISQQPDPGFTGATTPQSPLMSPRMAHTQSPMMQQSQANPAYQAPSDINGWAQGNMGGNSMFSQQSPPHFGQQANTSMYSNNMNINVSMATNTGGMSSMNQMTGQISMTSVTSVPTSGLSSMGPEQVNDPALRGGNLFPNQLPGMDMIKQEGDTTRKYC
Chain of Nuclear receptor coactivator 3 (Homo sapiens) (Q9Y6Q9 whole entry, looked up, the tested form may be a part): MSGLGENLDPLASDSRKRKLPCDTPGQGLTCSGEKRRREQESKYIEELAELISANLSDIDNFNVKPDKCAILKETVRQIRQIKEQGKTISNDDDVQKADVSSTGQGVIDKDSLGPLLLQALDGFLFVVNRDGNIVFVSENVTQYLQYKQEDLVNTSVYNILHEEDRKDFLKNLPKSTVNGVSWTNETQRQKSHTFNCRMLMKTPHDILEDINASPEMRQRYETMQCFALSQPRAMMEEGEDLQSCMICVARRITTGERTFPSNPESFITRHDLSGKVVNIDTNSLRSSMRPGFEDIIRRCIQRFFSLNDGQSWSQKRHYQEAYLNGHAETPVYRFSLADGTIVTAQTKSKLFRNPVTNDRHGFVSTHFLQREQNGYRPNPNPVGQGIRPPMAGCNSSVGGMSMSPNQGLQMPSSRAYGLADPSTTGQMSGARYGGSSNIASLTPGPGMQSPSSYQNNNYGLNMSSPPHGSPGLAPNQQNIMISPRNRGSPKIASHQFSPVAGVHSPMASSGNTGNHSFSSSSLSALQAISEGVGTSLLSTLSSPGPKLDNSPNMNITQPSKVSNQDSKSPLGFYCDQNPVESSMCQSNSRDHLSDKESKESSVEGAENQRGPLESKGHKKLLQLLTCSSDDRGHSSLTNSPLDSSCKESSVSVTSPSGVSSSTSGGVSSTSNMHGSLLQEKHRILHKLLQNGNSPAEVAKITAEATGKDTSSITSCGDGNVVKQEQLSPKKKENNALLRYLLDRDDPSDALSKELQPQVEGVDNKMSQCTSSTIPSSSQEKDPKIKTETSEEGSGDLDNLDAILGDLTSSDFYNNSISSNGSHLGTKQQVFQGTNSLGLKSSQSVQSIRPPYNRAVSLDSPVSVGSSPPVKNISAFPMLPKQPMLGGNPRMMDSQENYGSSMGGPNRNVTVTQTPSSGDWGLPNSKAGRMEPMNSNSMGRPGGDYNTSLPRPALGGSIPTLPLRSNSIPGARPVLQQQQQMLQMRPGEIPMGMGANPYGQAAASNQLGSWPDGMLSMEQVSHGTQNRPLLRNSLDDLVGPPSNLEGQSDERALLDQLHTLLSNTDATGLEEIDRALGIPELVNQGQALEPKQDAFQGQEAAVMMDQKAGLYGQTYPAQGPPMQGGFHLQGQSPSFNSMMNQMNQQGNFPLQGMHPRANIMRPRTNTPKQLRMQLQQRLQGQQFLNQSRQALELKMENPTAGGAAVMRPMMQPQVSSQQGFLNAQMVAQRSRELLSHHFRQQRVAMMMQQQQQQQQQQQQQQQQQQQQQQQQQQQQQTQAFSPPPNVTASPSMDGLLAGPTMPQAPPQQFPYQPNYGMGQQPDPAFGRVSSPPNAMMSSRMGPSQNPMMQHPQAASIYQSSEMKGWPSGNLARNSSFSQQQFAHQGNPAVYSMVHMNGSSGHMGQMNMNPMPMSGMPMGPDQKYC

COC(=O)c1ccc(NC(=O)CSc2nc3ccc(N4C(=O)C5C6C=CC(C6)C5C4=O)cc3s2)cc1 (stereo unspecified)
inactive: [1] -22.8% | [2] -0.23% | [3] 24.8% | [4] -3.51%

CCCCn1nnnc1C(CCSC)N1CCC(n2c(=O)[nH]c3ccccc32)CC1 (stereo unspecified)
inactive: [5] -63.4% | [6] 6.98%

COc1ccc(CN2Cc3cnnn3-c3ccccc3C2C#N)cc1 (stereo unspecified)
active: [1] 62.8% | [2] 56.2% | [3] 51.6% | [4] 49.8%

COc1ccc(-n2nnnc2C(c2cccc3ccccc23)N2CCC3(CC2)C(=O)NCN3c2ccccc2)cc1 (stereo unspecified)
inactive: [5] -1.91% | [6] 5.57%

COc1cc2nc(CN3CC=C(c4ccccc4)CC3)[nH]c(=O)c2cc1OC
inactive: [1] 37.9% | [3] -4.49% | [4] 24.4%
active: [2] 39.7% | [7] 72.7% | [8] 97.1% | [9] 77.1% | [10] 73.8%

COC(=O)C1=C(c2ccc(-c3ccccc3)c(F)c2)C[C@@H]2CC[C@H]1N2C(=O)N1CCOCC1
inactive: [5] 2.48% | [6] 25.3%

COC(=O)C[C@]1(C(=O)OC)CN(C#N)N(c2ccc(Cl)cc2)C12c1ccccc1-c1ccccc12
active: [2] 63.2% | [7] 34.7% | [8] 61.1% | [9] 58.2% | [10] 69.2%
inactive: [1] 17.7%

C[C@H]1CCC/C=C/[C@@H]2C[C@H](O)C[C@H]2[C@@H](O)/C=C/C(=O)O1
active: [1] 64.3% | [2] 77.3% | [7] 81.5% | [8] 85.4% | [9] 80% | [10] 74.8%

CN1CCN(c2cc(N3CCCCCC3)c(F)cc2[N+](=O)[O-])CC1
inactive: [5] -15.1% | [6] -7.21%

CCN(CC)C1=NC(=[N+](CC)CC)c2ccccc21
active: [6] 31.1% | [7] 33.7% | [8] 107% | [9] 74.5% | [10] 85.6%
inactive: [5] 9.91%

N#CCCn1cc(C(=O)Nc2ccccc2Cl)c(-c2ccc([N+](=O)[O-])cc2)n1
active: [8] 57.2% | [9] 59.8%
inactive: [7] 16.9% | [10] -6.5%
